# Source: article PMC4336329 (PLoS ONE, 2015)
# About 14,000 (4.5%) of roughly 310,000 compounds showed an effect of 50% or more. Effects have a minus sign here. Shown is part of a subset that was picked to be rich in strong results.
# Target: human ether-à-go-go-related gene (hERG) potassium channel (human, UniProt Q12809)
# Assay: primary screen, population patch clamp on CHO cells stably expressing hERG; higher = less effect of the substance
# 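Also: peak tail current of the secondary pulse compared with the same well before compound.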
# human ether-à-go-go-related gene (hERG) potassium channel, sequence (Q12809 whole entry, looked up): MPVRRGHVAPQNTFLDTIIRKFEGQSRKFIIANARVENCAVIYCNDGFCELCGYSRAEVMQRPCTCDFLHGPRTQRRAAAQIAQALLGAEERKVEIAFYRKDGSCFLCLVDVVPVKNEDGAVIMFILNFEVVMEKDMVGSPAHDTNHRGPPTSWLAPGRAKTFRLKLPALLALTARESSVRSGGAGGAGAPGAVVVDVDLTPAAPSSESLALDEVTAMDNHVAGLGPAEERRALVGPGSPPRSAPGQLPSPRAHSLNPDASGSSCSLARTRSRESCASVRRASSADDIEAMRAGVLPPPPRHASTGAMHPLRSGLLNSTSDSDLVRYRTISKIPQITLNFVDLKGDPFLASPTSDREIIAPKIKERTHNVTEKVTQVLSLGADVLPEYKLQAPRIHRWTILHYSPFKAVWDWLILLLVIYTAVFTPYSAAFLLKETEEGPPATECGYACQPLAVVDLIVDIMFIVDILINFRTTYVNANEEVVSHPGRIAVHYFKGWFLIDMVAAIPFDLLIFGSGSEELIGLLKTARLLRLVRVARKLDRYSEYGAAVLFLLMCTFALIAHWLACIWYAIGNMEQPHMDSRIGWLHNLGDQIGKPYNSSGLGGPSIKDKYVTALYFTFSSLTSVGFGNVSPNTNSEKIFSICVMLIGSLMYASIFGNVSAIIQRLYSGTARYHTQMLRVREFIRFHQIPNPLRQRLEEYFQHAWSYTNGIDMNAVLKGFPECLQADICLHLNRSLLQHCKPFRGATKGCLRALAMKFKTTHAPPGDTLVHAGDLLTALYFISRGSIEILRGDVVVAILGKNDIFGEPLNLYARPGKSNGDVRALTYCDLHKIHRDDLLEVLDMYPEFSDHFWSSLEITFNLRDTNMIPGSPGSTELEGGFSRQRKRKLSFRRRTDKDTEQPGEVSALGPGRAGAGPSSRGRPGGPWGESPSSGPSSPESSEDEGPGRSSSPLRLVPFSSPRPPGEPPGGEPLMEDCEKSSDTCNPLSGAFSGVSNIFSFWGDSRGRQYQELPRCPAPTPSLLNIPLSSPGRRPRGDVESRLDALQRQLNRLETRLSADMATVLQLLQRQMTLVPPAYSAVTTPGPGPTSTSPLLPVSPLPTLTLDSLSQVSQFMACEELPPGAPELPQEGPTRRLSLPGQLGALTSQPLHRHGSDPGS
row,SMILES,"hERG current change (%, negative = inhibition) at 10uM"
1,CC(C)CCNC1=CC(=O)CC(c2ccccc2)C1 (centres unmarked),-33.2%
2,COCCCNC(=S)NCCNc1nc2cc(C)c(C)cc2cc1C#N,-2.23%
3,COc1nnc(-c2ccc(C)c(S(=O)(=O)NC(C)(C)CO)c2)c2ccccc12,-15.9%
4,CC(=O)Nc1ccc(NC(=O)CC2SC(=O)N(CC(=O)c3ccccc3)C2=O)cc1 (centres unmarked),7.25%
5,CN1CCN(C(=O)COc2ccc(N(C)S(=O)(=O)c3ccc(F)cc3)cc2)CC1,-4.56%
6,O=S(=O)(Cc1ccccc1)N1CCN(Cc2ccc(F)cc2Cl)CC1,4.56%
7,CC1(C)Cc2cccc(OCC(=O)N3CCN(c4cccc(Cl)c4)CC3)c2O1,-4.1%
8,COc1cccc(OC)c1C(=O)N1CCN(c2ccccn2)CC1,11%
9,O=[N+]([O-])c1ccc(-n2cnc3ccccc32)c([N+](=O)[O-])c1,-57.8%
10,CC(Oc1ccc(Br)cc1)C(=O)Nc1cc(S(=O)(=O)N2CCOCC2)ccc1N1CCCC1 (centres unmarked),-5.62%
11,CCOCCCNC(=S)N1CCCN(c2nc3cc(C)cc(C)c3cc2C#N)CC1,-55.6%
12,O=C(Nc1ncn[nH]1)c1cc(S(=O)(=O)Nc2cccc(C(F)(F)F)c2)ccc1Cl,17.8%
13,OCCn1nc2c3ccccc3nc-2n(-c2ccccc2)c1=S,-9.49%
14,CCOC(=O)C1=C(N)Oc2c(oc(CO)cc2=O)C1c1c(F)cccc1Cl (centres unmarked),0.47%
15,Cc1ccc(-n2c(SCC(=O)NCc3ccco3)nnc2-c2cccnc2)cc1,-60.8%
16,CCOc1ccc(C(=O)c2cnc3ccccc3c2N2CCN(CC)CC2)cc1,-65.5%
17,CCOc1ccc(C(=O)Nc2ccc(N3CCN(C(C)=O)CC3)cc2)cc1[N+](=O)[O-],-45.5%
18,CCN(CC)CCN(C(=O)c1ccc2c(c1)CCCC2)c1nc2ccc(OC)cc2s1.Cl,-5.4%
19,CC(C)NCCCCOc1ccc(Br)cc1Cl.O=C(O)C(=O)O,-64.6%
20,O=C(O)C(=O)O.OC(CNC1CCCCCCC1)c1ccccc1 (centres unmarked),2.95%
21,NC(=S)N/N=C1\CCOc2ccc(F)cc21,-76.9%

row,SMILES,"hERG current change (%, negative = inhibition) at 10uM"
1,Cn1c(=O)n(CC(N)=O)c(=O)c2c1nc1n2CCCN1Cc1ccccc1,14.8%
2,CC(C)(C)C(=O)Nc1ccc(C(=O)Nc2cc(NC(=O)c3ccc(NC(=O)C(C)(C)C)cc3)cc(C(=O)O)c2)cc1,6.62%
3,O=C1CC(N2CCC(c3nc4ccccc4o3)CC2)C(=O)N1Cc1cccs1 (centres unmarked),-30.9%
4,COc1cccc(N2CCN(C(=S)Nc3ccc(F)cc3)CC2)c1,16.1%
5,CCOC(=O)c1c(C)n(-c2ccc(C)cc2)c2ccc(O)c(CN(C)C)c12.Cl,-74.2%
6,COC(=O)c1ccc(COC(=O)CNC(=O)c2ccco2)cc1,17.3%
7,CCOC(=O)N1CCC(N2C(=O)c3ccccc3C2Nc2cc(C(=O)OC)cc(C(=O)OC)c2)CC1 (centres unmarked),-17.5%
8,O=S(=O)(c1ccc(-n2cnnn2)cc1)N1CCN(c2ccccc2F)CC1,-3.2%
9,CNC(=O)NC(=O)COC(=O)c1cccc(S(=O)(=O)N2CC3(C)CC2CC(C)(C)C3)c1 (centres unmarked),-14.4%
10,COc1ccccc1C1CC(c2ccccc2)=NN1C(=O)c1ccccc1 (centres unmarked),11.9%
11,CCOC(=O)C1(Cc2ccccc2)CCN(Cc2ccc(COC)o2)CC1,-19.1%
12,Cc1cc(C(C)(C)C)n2nc(C)c(-c3ccccc3)c2n1,13.9%
13,CSc1nnc(-c2ccc(Br)s2)n1C,1.98%
14,Cc1ccc(NC(=S)NC2CC3CCCC(C2)N3Cc2ccco2)cc1 (centres unmarked),-52.8%
15,Cc1ccc(C)c(CN2CCCN(C(=O)Cn3ncc4c3-c3ccccc3OC4)C2)c1,-2.82%
16,O=C(NCCc1ccc(Cl)cc1)c1ccc(CS(=O)Cc2ccccc2Cl)o1 (centres unmarked),-30%
17,O=C(CCN1N=C(c2ccccc2)CCC1=O)NCCCN1CCOCC1,21.2%
18,CCOc1ccc2c(c1)N(C(=O)CN1C(=O)CCC1=O)C(C)(C)C=C2C,-22.8%
19,O=C(NCCNC(=O)c1cccnc1)c1ccc(Br)cc1,14.6%
20,CC(C)[C@H](NC(=O)C1CCN(S(=O)(=O)c2ccc(F)cc2)CC1)C(=O)N1CCCCCC1,5.18%
21,O=C(/C=C/c1ccccc1)Nc1ccc(NC(=O)c2cccs2)cc1,6.8%

row,SMILES,"hERG current change (%, negative = inhibition) at 10uM"
1,COc1ccc(CNC(=O)c2nnn(CC(=O)Nc3cc(C)cc(C)c3)c2N)cc1,11.9%
2,Cl.N/C(=N\O)C1COc2ccccc2O1 (centres unmarked),16.4%
3,COc1cc2c3c(c1)/C(=C1/SC(=S)NC1=O)C(=O)N3C(C)(C)C=C2C,2.71%
4,NC(=O)c1ccc(-c2nnn(CC(=O)Nc3cccc(S(=O)(=O)N4CCCC4)c3)n2)cc1,4.54%
5,Cc1ccc(S(=O)(=O)NCc2ccc(C(=O)NCCCN3CCN(C)CC3)cc2)cc1,19.3%
6,O=C(COc1ccc2c3c(c(=O)oc2c1)CCC3)NC(Cc1ccc(Cl)cc1)C(=O)O (centres unmarked),3.55%
7,CCOc1ccc(-n2c(SCc3nc(-c4ccc(C)cc4)no3)nnc2-c2ccncc2)cc1,-73.2%
8,C/C(=C\C(=O)c1cccnc1)Nc1ccc(C)c(C)c1,-20%
9,O=C(c1cc(COc2ccc(F)cc2Cl)on1)N1CCC(OCc2cccnc2)CC1,-75.8%
10,Cc1ccc(NS(=O)(=O)c2ccc(-c3cnc(C4CC4)o3)cc2)c(C)c1,2.08%
11,COC(=O)[C@@H](NC(=O)N(C1CCCCC1)C1CCCCC1)C(C)C,-7.86%
12,CCOc1ccc(NC(c2ccccn2)c2oc(CO)cc(=O)c2O)cc1 (centres unmarked),5.43%
13,CN(CC1CCCN(CCc2ccc(Cl)cc2)C1)C(=O)C(=O)c1ccco1 (centres unmarked),-74.5%
14,Cc1cc(C)cc(N(CC(=O)Nc2cc(C)ccc2C)S(=O)(=O)c2c(C)[nH]c(=O)[nH]c2=O)c1,5.03%
15,Br.CCCN(CCC)[C@@H]1CCc2cccc(O)c2C1,-34.4%
16,Cc1ccc(-c2nnc(OCC3CCCO3)c3ccccc23)cc1 (centres unmarked),-65.2%
17,COc1cc(Cl)ccc1NC(=O)COc1ccccc1C(=O)NN,-15.4%
18,COc1cc(SC)ccc1C(=O)Nc1cccc(S(=O)(=O)NC2=NCCCCC2)c1,4.08%
19,CN(C)Cc1nc2c(c(=O)[nH]1)C1(CCCCC1)Cc1ccccc1-2,-11.7%
20,CCCc1cc(=O)[nH]c(SC(C)C(=O)Nc2ccc3c(c2)OCCO3)n1 (centres unmarked),-7.38%
21,CC(C)CCOc1ccc(NC(=O)C2OC3OC(C)(C)OC3C3OC(C)(C)OC23)cc1 (centres unmarked),20.5%

row,SMILES,"hERG current change (%, negative = inhibition) at 10uM"
1,Cc1ccc(S(=O)(=O)N2CCCC(C(=O)N3CCN(c4ccccc4)CC3)C2)cc1 (centres unmarked),-46.5%
2,CCN1CCN(c2c(Cl)cccc2NC(=O)c2cccs2)CC1,-73.8%
3,Cc1cc(NC(=O)CCC(=O)N(CC(=O)NC2CCCC2)c2ccc(Cl)cc2)no1,-16.7%
4,OC(CNCc1ccc(Cl)cc1)(c1ccccc1)c1ccc(F)cc1 (centres unmarked),-4.52%
5,c1cncc(-c2nc(NCc3ccco3)c3ccccc3n2)c1,-5.1%
6,Cl.c1ccc2c3c([nH]c2c1)C1(CCCCC1)NCC3,2.11%
7,COc1ccc(OCc2cccc(C(=O)Nn3cc([N+](=O)[O-])cn3)c2)cc1,-15.6%
8,O=C(Cc1cccs1)N1CCCC(c2nc3c(nnn3Cc3ccc(F)cc3)c(=O)[nH]2)C1 (centres unmarked),-35.1%
9,CC(C)c1cc(-c2n[nH]c(=S)n2Cc2ccccc2)cs1,17.8%
10,Cc1ccccc1S(=O)(=O)Cc1ccc(C(=O)NCCN(CC(C)C)CC(C)C)o1,-43.6%
11,COc1ccc(OC)c(NC(=O)c2ccccc2NC(=O)c2ccco2)c1,-75.6%
12,CCOc1ccccc1N1CCN(C(=O)c2ccccc2)CC1,11%
13,O=C(CCN1CCN(CCO)CC1)Nc1ccc(Br)cc1,1.76%
14,COc1ccc(-c2cn3cccc(C)c3n2)cc1F,-61.7%
15,COc1ccc(-n2nc([N+](=O)[O-])c(=NC3CCN(Cc4ccccc4)CC3)n2O)cc1,-39.8%
16,Cc1ccc(NC(=O)N2CCC(C(=O)NCc3ccc(F)cc3)CC2)cc1,-52.2%
17,Nc1nnnn1/N=C\c1ccc(Cl)c([N+](=O)[O-])c1,3.26%
18,N#Cc1ccc(Oc2ccc(NC(=O)C3CC=CCC3C(=O)O)cc2)cc1 (centres unmarked),12.9%
19,CN(Cc1ccccc1)S(=O)(=O)c1ccc(Cl)c(C(=O)O)c1,9.33%
20,Cc1ccc(C(C)C)c(OCC(=O)OCC(=O)c2c(N)n(C)c(=O)n(C)c2=O)c1,3.36%
